From PubChem BioAssay (NCI)
Compounds without any hit were thinned out: in the full panel of roughly 79,000, 15% have a hit. A number with no mark means an inactive call. Active and inactive are the calls of the source. No stated cut-off is given here; in the data, active means growth inhibition above about 70%; inactive means the rest.

Tests used:
[1] = NCI Yeast Anticancer Drug Screen. Data for the rad50 strain (AID 155);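 further: 0% = growth of vehicle-only cultures of the same strain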; conditions: S. cerevisiae rad50 strain growth inhibition; at 50.0 µM; active compounds read high
How it was run: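 Readout: growth inhibition relative to vehicle-treated cultures. Compound exposure was carried out in a genetically defined yeast strain deficient in DNA damage repair.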

[2] = NCI Yeast Anticancer Drug Screen. Data for the mec2-1 strain (AID 157); conditions: S. cerevisiae mec2-1 strain, at 50.0 µM, active compounds read high
How it was run: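 Test agents were screened against the mec2-1 yeast strain, with defined DNA repair or cell cycle alteration. Growth was scored as inhibition against vehicle-only controls.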

[3] = NCI Yeast Anticancer Drug Screen. Data for the sgs1 mgt1 strain (AID 161);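 further: 0% = growth of cultures given vehicle only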; conditions: S. cerevisiae sgs1 mgt1 strain, at 50.0 µM, active compounds read high
How it was run: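 Read-out: growth inhibition vs vehicle controls. Cells: mutant yeast strain deficient in DNA damage repair.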

[4] = NCI Yeast Anticancer Drug Screen. Data for the cln2 rad14 strain (AID 165);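 further: 0% = growth equal to vehicle treated cultures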; conditions: S. cerevisiae cln2 rad14 strain, at 50.0 µM, active compounds read high
How it was run: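 Growth of compound-exposed yeast (cln2 rad14 genotype) measured and expressed as inhibition relative to vehicle.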

[5] = NCI Yeast Anticancer Drug Screen. Data for the bub3 strain (AID 167); conditions: S. cerevisiae bub3 mutant strain, at 50.0 µM, active compounds read high
How it was run: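 Readout: yeast growth inhibition, expressed relative to vehicle-only wells. The test organism is a mutant strain from a panel with lesions in DNA repair or checkpoint genes.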

[6] = NCI Yeast Anticancer Drug Screen. Data for the mlh1 rad18 strain (AID 175); conditions: S. cerevisiae mlh1 rad18 strain growth inhibition; at 50.0 µM; active compounds read high
How it was run: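 In this whole-cell yeast screen, a strain with altered DNA damage repair is challenged with compound, and its growth is measured against matched vehicle-treated controls.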

Row | SMILES | growth inhibition [1] | growth inhibition [2] | growth inhibition [3] | growth inhibition [4] | growth inhibition [5] | growth inhibition [6]
1 | Cc1cc(NC(=S)Nc2ccccc2)c(NC(=S)Nc2ccccc2)cc1C | 2.1% | -25.2% | 1.55% | 6.7% | 3.2% | 3.2%
2 | COC1C(CO)OC(n2c3c(Cl)cccc3c3c4c(c5c6cccc(Cl)c6[nH]c5c32)C(=O)NC4=O)C(O)C1O (centres undefined) | 16.8% | 8.45% | -1.4% | 20.4% | 7.4% | -21.1%
3 | C/C=C(\Cl)C=O | 12.4% | 5% | -22.9% | -9.7% | 3.5% | 11.2%
4 | Cc1cc2c(c3c1c(=O)c1ccccc1n3C)C=CC(C)(C)O2 | -5.05% | -0.2% | 9.95% | 3.35% | 14.4% | -8.9%
5 | CC(C)(C)NC(=O)NCCCCCCNC(=O)NC(C)(C)C | -15.5% | -13.9% | -7.45% | -27.9% | 8.05% | -7.9%
6 | COc1ccc(C(=O)NC(=S)Nc2cccc([N+](=O)[O-])c2)cc1 | -7.3% | 29.9% | 35.5% | -21.6% | 24.6% | 27.7%
7 | CCCCCCC(O)CCCCCCCCCCCO (centres undefined) | 41.5% | -15.4% | 1.05% | -43% | 10.2% | 15.5%
8 | CC(=O)OCC12CCC(C)=CC1O[C@H]1[C@@H](OC(C)=O)[C@H](OC(C)=O)[C@]2(C)[C@@]12CO2 (some centres undefined) | 24.6% | -17.4% | -19.6% | 42.4% | -14.6% | 30.9%
9 | CCc1ccccc1NC(=O)CCc1nc(=S)[nH][nH]1 | -24.8% | 9.6% | 2.9% | 32.4% | 20.1% | 6.15%
10 | Oc1ccc(-c2cc(-c3cc(-c4ccc(O)cc4)no3)on2)cc1 | -1.95% | -3.5% | -10.8% | -11.7% | -32.3% | -7.1%
11 | COc1ccc(C23OCN(c4ccccc4)C2(c2ccc(OC)cc2)c2ccccc2N3C)cc1 (centres undefined) | 4.15% | -6.85% | -25.4% | -0.25% | -2.25% | 11.3%
12 | Oc1ccc(Cn2c(-c3ccc(O)cc3)nc3ccccc32)cc1 | -6.95% | -5% | -10.1% | 5.05% | 1.4% | -13.3%
13 | Cc1sc2c(c1C)C(=O)c1cccn1-2 | 4.95% | -27.8% | -21.6% | -2.8% | -13.9% | -1%
14 | c1cncc(CSc2ncnc3nc[nH]c23)c1 | 11.8% | -24.4% | -20.1% | -21.7% | -48.4% | -10.5%
15 | COC(=O)CC(NC(=O)C(Cc1ccccc1)NC(=O)OCc1ccccc1)C(=O)O (centres undefined) | 31.5% | 9.15% | 18.2% | 11.7% | 2.1% | 23.1%
16 | COc1ccccc1C(N)c1ccccc1 (centres undefined) | -13.1% | -0.75% | 15.9% | 5.8% | -0.7% | 13.6%
17 | COC(=O)CC1=NNC(=O)C1 | -11.7% | -15.1% | -14% | -18.1% | -7.35% | -19.8%
18 | CNc1c(F)cc(N=Nc2ccccc2)cc1F | 14.7% | -8.2% | 30% | -20.7% | -4% | 10.1%
19 | NC(Cc1ccc(O)cc1)C(=O)NCCS(=O)(=O)O (centres undefined) | 1.5% | 9.85% | 26.7% | 11.2% | 18.6% | 0.65%
20 | Nc1ncnc2c1ncn2-c1ccccc1Cl | 4.6% | 8.35% | -4.95% | -1.4% | 0.75% | 3.1%

Row | SMILES | growth inhibition [1] | growth inhibition [2] | growth inhibition [3] | growth inhibition [4] | growth inhibition [5] | growth inhibition [6]
21 | O=C1C(O)=C(Br)C(=O)C(O)=C1Br | 6.2% | -12.2% | 10.1% | -12.1% | 15.4% | 11.6%
22 | CCCCN(CCCC)CCC(O)c1cc(-c2ccc(Cl)c(Cl)c2)nc2c(Cl)cc(Cl)cc12 (centres undefined) | 96.4% (active) | 95.5% (active) | 6.85% | 97.2% (active) | 90.3% (active) | 74.8% (active)
23 | CCN(CC)C(=O)c1ccncc1C(=O)c1ccncc1 | -1.2% | -3.55% | -8.4% | -14.3% | -1.95% | -10.1%
24 | Cc1c(Cl)c(N)c(Cl)c(Cl)c1Cl | 15.7% | -4.5% | 19.1% | -7.3% | 28.6% | 8.75%
25 | O=C(O)C(Br)C(Br)C(=O)Nc1ccc(F)cc1 (centres undefined) | 99.7% (active) | 99.7% (active) | 99.7% (active) | 98.3% (active) | 99.7% (active) | 99.3% (active)
26 | COc1ccc(N=Cc2ccc(N(CCC#N)S(=O)(=O)c3ccccc3)cc2)cc1 | 0.2% | -13.3% | 2.05% | 11.2% | 9.25% | -3.15%
27 | CCCCCCSCCO | -13.2% | -35% | -11.9% | 23.6% | -30.9% | 2.55%
28 | Nc1nnc(Sc2n[nH]c(=O)[nH]c2=O)s1 | -8.8% | -2.6% | -14.3% | -0.2% | -4.9% | -8.05%
29 | COc1cc(C2=N/C(=C\c3cc(Br)cc(Br)c3O)C(=O)O2)cc(OC)c1OC | 83.2% (active) | 94.5% (active) | 88.2% (active) | 98.7% (active) | 98.5% (active) | 92.3% (active)
30 | COc1ccc(Cl)cc1NC(=O)Nc1cc(C)ccc1Cl | -8.35% | 25.8% | 27.4% | -25.2% | 28.8% | 9.9%
31 | CC(C)(C)c1cc(Nc2c([N+](=O)[O-])cc([N+](=O)[O-])cc2[N+](=O)[O-])cc(C(C)(C)C)c1O | -17.7% | 10.4% | 2.65% | 20.4% | -5.4% | 0.45%
32 | O=[N+]([O-])c1cc(Cl)ccc1Nc1ccccc1 | 51.3% | 32.5% | 57.1% | 4.65% | 24.8% | 53.5%
33 | Cc1ncc(CN2CSC(CCO)C2C)c(N)n1 (centres undefined) | 32.6% | 8.4% | 27.2% | 16.8% | 17.4% | 43.1%
34 | CN(C)c1ccc(/C=C(\C#N)C(=O)c2ccccc2)cc1 | -9.8% | 8.25% | 8.9% | -7.15% | 6.85% | 22.9%
35 | CC(=O)Nc1c(CCCCc2ccccc2)[nH]c(=O)[nH]c1=O | 1.8% | 22.5% | 25.8% | 1.4% | 17% | -0.95%
36 | CCOC(=O)C1CC(=O)N(Cc2ccccc2)C(=O)N1 (centres undefined) | -11.1% | 1.8% | -17.6% | -16.9% | 22.1% | -3.5%
37 | CCOC(=O)CC(CC(=O)OCC)(C(=O)OCC)C(=O)OCC | -2.2% | 4.45% | 8.55% | -57.2% | -17.3% | -1.95%
38 | COC(=O)CSc1n[nH]c(-c2ccccc2)n1 | 1.05% | -7.25% | 7.2% | -1% | 3.4% | -4.3%
39 | CC(C)/C=N\n1c(N)c(C#N)c(C#N)c1C(C)C | -4.9% | -5.2% | -37% | 5.95% | -52.8% | -33.6%
